RORgamma inh – inhibitors of mouse ROR gamma transcriptional activity. AID 2551. Potency, µM (highest dose often 53.6 µM), for inactives: top-dose activity change, negative = inhibition, most hits filed as inhibitors. Drosophila S2 Gal4-RORgamma UAS-luciferase reporter, 20 h. hit rate 5.4% among 310,000. P51450; also: nearly all actives have a fitted effect of over 60% in size
Target sequence (P51450 whole entry, looked up, the tested form may be a part): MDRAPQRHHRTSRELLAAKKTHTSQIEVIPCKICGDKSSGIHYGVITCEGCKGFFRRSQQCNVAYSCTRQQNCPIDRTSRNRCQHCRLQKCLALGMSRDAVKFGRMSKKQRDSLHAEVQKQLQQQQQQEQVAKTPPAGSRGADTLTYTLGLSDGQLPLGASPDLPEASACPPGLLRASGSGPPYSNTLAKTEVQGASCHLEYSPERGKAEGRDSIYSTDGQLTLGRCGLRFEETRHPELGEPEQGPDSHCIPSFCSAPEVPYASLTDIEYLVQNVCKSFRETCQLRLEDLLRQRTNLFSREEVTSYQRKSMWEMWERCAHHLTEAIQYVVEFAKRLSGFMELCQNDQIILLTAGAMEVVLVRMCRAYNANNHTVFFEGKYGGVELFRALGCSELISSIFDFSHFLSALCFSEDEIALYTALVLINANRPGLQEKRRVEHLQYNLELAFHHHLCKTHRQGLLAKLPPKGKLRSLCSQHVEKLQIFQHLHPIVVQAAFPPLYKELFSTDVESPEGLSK
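Stable Schneider cell line, Gal4 DNA-binding domain fused to ROR gamma, UAS-luciferase. Cmpd 1 hr RT → CuSO4 700 uM final → 20 hr RT → luciferase reagent 10 min → luminescence.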
DT40 TDP1 CPT – DT40-hTDP1 cell growth loss with CPT. hit rate 12% among 420,000. chicken DT40 Tdp1-/-;hTDP1 cells + 20 nM CPT, ATP luminescence, 48 h. Potency, µM (top dose mostly 46.2 µM), inactives show at the top dose activity change, negative = growth inhibition, most hits filed as inhibitors; also: nearly all actives have a fitted effect of over 55% in size
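Cell growth measured by CellTiter-Glo luminescence after a minimum 48 h, 37 C compound exposure with 20 nM CPT in Tdp1-knockout DT40 cells stably expressing hTDP1, seeded 400/well; qHTS titration format.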
TDP1 inh – blocks human tyrosyl-DNA phosphodiesterase 1. recombinant TDP1, AlphaScreen DNA substrate cleavage. hit rate 0.28% among 350,000. Potency, µM (series often up to 130 µM), without a hit: top-dose activity change, negative = inhibition, hits mostly inhibitors. Q9NUW8; also: nearly all actives have a fitted effect of over 40% in size
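Here, a 5' biotin and 3' phosphotyrosine-FITC DNA oligonucleotide reports Tdp1 activity: intact substrate bridges AlphaScreen beads, while cleavage leaves a 3' phosphate and drops signal. All incubations at room temperature.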
TDP1 cell noCPT – qHTS for Inhibitors of human tyrosyl-DNA phosphodiesterase 1 (TDP1): qHTS in cells in absence of CPT | DT40 Tdp1-/- hTDP1 cells, no CPT, ATP luminescence, 48 h | hit rate 15% among 420,000 | Potency, µM (series often up to 46.2 µM), for inactives: at the top dose activity change, negative = growth inhibition, most hits filed as inhibitors; also: nearly all actives have a fitted effect of over 55% in size
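Camptothecin absent (DMSO only). Human TDP1-complemented DT40 knockout cells, 400 cells/well, 37 °C for minimum 48 hr; ATP measured via CellTiter-Glo, 30 min dark incubation, luminescence.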
Gal4-VP16 FLuc – inhibits Gal4-VP16 luciferase reporter, ROR gamma counter-screen; Drosophila S2 Gal4-VP16 UAS-luciferase, luminescence, 20 h; Potency, µM (highest dose often 53.6 µM), for the others: at the top dose activity, negative = inhibition, usual class: inhibitors; hit rate 3.5% among 310,000;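 also: Gal4-VP16 expression switched on by copper sulfate through the metallothionein promoter; nearly all actives have a fitted effect of over 50% in size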
* = called active by the depositor; ? = inconclusive; · = not tested or not shown; [ ] = remark or other dose. An excerpt weighted towards active compounds, which were near 19% of everything screened. Calls follow the shape of the dose curve; as a rule, active = well fitted curve in the direction sought with a large enough effect; inconclusive = small, poorly fitted or top-dose-only effect, or another doubt; inactive = no such curve, though single readings can be large; an effect the other way counts as inactive or inconclusive. % is scaled to controls: 0 for no effect and ±100 for the full control effect; potency is read from the fitted curve at half-maximal effect.

SMILES	RORgamma inh	DT40 TDP1 CPT	TDP1 inh	TDP1 cell noCPT	Gal4-VP16 FLuc
C#CCn1c(=NC(=O)CSC(C)=O)sc2cc(F)ccc21	2.51µM*	10.3µM*	·	20.6µM*	-28.6%
COc1cc(NC(=S)NC(=O)c2ccc(F)cc2)ccc1NC(=O)c1ccco1	-36.3%	-27.6%	2.7%	-21.1%	-23.2%
CCOc1ccc(CCNC(=O)CCC(=O)Nc2ccc3nc(N4CCN(C)CC4)cc(C)c3c2)cc1OCC	22.1%	?	7.9%	-45.0%	-13.0%[10 µM]
CN(CCC#N)c1ccc(/C=C/c2ccnc3ccccc23)cc1	·	0.794µM*	·	2µM*	·
CCCCc1ccc(-c2csc(/C(C#N)=C\c3ccco3)n2)cc1	37.1%	8.6%	-5.3%	-19.4%	-0.9%
CCCCN1C(=S)NC[C@@H]1Cc1ccccc1	1.78µM*	?	3.8%	?	7.94µM*
Cc1cccc(C)c1NC(=O)CCN1C(=O)C2C3CCC(C3)C2C1=O (stereo not given)	-15.9%	-14.0%	4.8%	-9.2%	-4.8%
C=CCN1C(=O)NC(c2ccccc2)(C(F)(F)F)S/C1=C(\C#N)c1nnc(N2CCOCC2)n1-c1ccccc1 (stereo not given)	5.62µM*	?	-3.0%	?	12.6µM*
O=C(Nc1nnc(C2CCCC2)s1)C1CCN(S(=O)(=O)c2ccc(Cl)cc2)CC1	39.3%	3.0%	-1.1%	-11.8%	17.5%
COc1cc(-c2ccno2)ccc1S(=O)(=O)N1CCN(c2cc(C)ccc2C)CC1	·	?	4.4%	?	·
Cc1ccc2nc(-c3ccc(NC(=O)c4ccco4)cc3)[nH]c2c1	?	-6.7%	5.2%	?	?
CC(Sc1nnc(CN2CCCC2)n1Cc1ccccc1)C(=O)Nc1ccccc1 (stereo not given)	·	-10.2%	0.7%	-5.1%	·
O=C(c1ccc2c(c1)N(Cc1ccc(F)cc1)C(=O)c1ccccc1S2(=O)=O)N1CCCCC1	·	?	1.2%	?	·
O=C(CCC(=O)N1CCN(c2ccccc2F)CC1)c1ccc(F)cc1	16.7%	0.5%	-1.2%	?	23.6%
O=C(N/N=C\c1cc(Br)c(Br)o1)c1cncc(Br)c1	1.41µM*	?	1.8%	?	2µM*
Cc1c(C(=O)N(C)Cc2ccc(F)cc2)sc(=O)n1Cc1ccccc1C#N	·	23.1µM*	·	16.4µM*	·
COc1ccc(-c2ccccc2)cc1NC(=O)c1ccncc1	·	1.7%	·	-21.4%	·
Cc1ccc(Nc2nnc(SCC(=O)Nc3cccc(S(=O)(=O)NC4=NCCCCC4)c3)s2)c(C)c1	-25.6%	?	-0.6%	25.9µM*	0.9%
CCC(C)Nc1nc2c(c(=O)[nH]c(=O)n2C)n1CCCc1ccccc1 (stereo not given)	7.2%	9.9%	·	-11.5%	-2.8%
CN1CCN(c2ncnc3ccc(-c4ccccc4Cl)cc23)CC1	32.7%	16.4µM*	·	20.6µM*	?
CC1(C)C(=O)N(CCN2CCC(C(=O)c3ccc(F)cc3)CC2)c2ccccc21	·	13µM*	8.0%	14.6µM*	·
NC(=O)NNC(=S)Nc1cccc2ccccc12	-7.0%	-4.5%	5.4%	5.7%	-5.5%
O=C(Nc1ccc(F)cc1)N1CCN(C/C=C/c2ccccc2)CC1	?	?	4.4%	29.1µM*	0.2%
COCCn1c(=S)[nH]c2sc3c(c2c1=O)CCCC3	3.98µM*	-24.8%	3.5%	6.6%	2.24µM*
COc1ccc(NS(=O)(=O)c2ccc(C)c(NC(=O)c3ccc(C)c(S(=O)(=O)N4CCOCC4)c3)c2)cc1	?	?	1.8%	14.6µM*	-9.5%
SMILES	RORgamma inh	DT40 TDP1 CPT	TDP1 inh	TDP1 cell noCPT	Gal4-VP16 FLuc
COc1cccc(-c2cn3nc4c(nc3n2)CCCC4)c1	-21.0%	-35.3%	2.1%	16.4µM*	?
CC(C)(C)OC(=O)N[C@H](C(=O)OC(C)(C)C)c1ccc(C(F)(F)F)cc1	·	-6.7%	-1.6%	2.4%	·
O=C(NCCc1ccc(Cl)cc1)C(=O)NCC(c1ccco1)S(=O)(=O)c1ccc(Cl)cc1 (stereo not given)	·	16.4µM*	5.2%	13µM*	·
CCC(=O)Nc1sc(Cc2ccccc2)c(C)c1C(N)=O	?	16.4µM*	11.9%	?	8.4%
O=C(CCc1nc2ccccc2c(=O)[nH]1)N1CCN(c2ccccc2Cl)CC1	·	20.6µM*	-1.3%	16.4µM*	·
CC1CC(C)CN(C(=O)c2ccc(-c3ccc([N+](=O)[O-])cc3)o2)C1 (stereo not given)	·	16.4µM*	12.1%	16.4µM*	·
CN(Cc1nc(C(c2ccccc2)c2ccccc2)no1)CC1COCCO1 (stereo not given)	-1.0%	16.8%	11.1%	-16.6%	-1.0%
CCN(CC)C(=O)c1cccc(-c2csc(C(C)(NC(C)=O)c3ccc(OC)cc3)n2)c1 (stereo not given)	·	?	·	13µM*	·
Cc1ccc(S(=O)(=O)c2nc(-c3ccco3)oc2SCc2ccc(F)cc2)cc1	·	20.6µM*	0.0%	?	·
Cc1ccccc1/C=N/n1c(-c2cc(-c3ccccc3)n[nH]2)n[nH]c1=S	?	?	·	16.4µM*	?
Cc1ccc(NC(=O)CSC2=Nc3ccccc3C3CC=NN23)c(C)c1 (stereo not given)	-10.7%	20.6µM*	6.8%	20.6µM*	?
COc1ccc(-n2nc([N+](=O)[O-])c(=NCCc3ccc(Cl)cc3)n2O)cc1	14.5%	?	6.0%	?	-5.2%
Cc1c(O)c(=O)ccn1Cc1ccccc1	?	23.1µM*	6.9%[21 µM]	18.4µM*	0.9%[10 µM]
O=C(NNC(=O)c1ccc[nH]1)c1cc(Cl)cc(Cl)c1	-15.1%	-11.9%	1.6%	1.4%	-19.0%
CC(=O)NC(=S)Nc1cccc2ccc(C)nc12	2.82µM*	6.3%	·	-9.6%	12.6µM*
O=C(CNCCc1ccc(Cl)cc1Cl)NCc1ccco1	-6.4%	-16.8%	4.8%	-17.7%	-12.1%
CCOc1ccc(Cn2c(=O)sc3ccccc32)cc1OC	?	?	1.9%	?	-18.2%
CCc1ccc(OCCNC(=O)OCc2ccccc2)cc1	43.4%	-4.2%	-13.3%	?	-5.4%
O=C(NC1CCCCC1)C(Cc1ccccc1)NS(=O)(=O)c1cccs1 (stereo not given)	-9.5%	-13.1%	3.6%	-6.4%	3.5%
O=C(Nc1cccc(C(=O)N2CCCCC2)c1)c1ccc(Cl)cc1	23.5%	?	0.6%	20.6µM*	-6.2%

Source: PubChem (National Center for Advancing Translational Sciences (NCATS))
